Source: the supplement of paper PMC6555819

Assays:
Assay in all cases: PBM binding z-score (relative to random genomic background probes); higher = stronger binding; sequences stand for … in GC…GCGATTGACAGCGTAGAATGAAGG
[1] = system: FXR:RXRa (NR concentration 270 nM, RXRa partner concentration 90 nM)
Summary of the method: (§1)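 Custom Agilent 4×180K protein-binding microarrays carried double-stranded probes, each with a 34-nt variable region. These regions held direct-repeat seeds, single-nucleotide variants, half-site ablations and random human genomic background sequences. Ligand-free nuclear receptor dimers were incubated on the arrays for 1 h, antibodies against each partner (one per run) detected binding, and scanned fluorescence was regression-normalized. Binding z-scores take the random background probes as reference.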

[2] = system: LXRa:RXRa (NR concentration 270 nM, RXRa partner concentration 90 nM)
Summary of the method: as §1

[3] = system: LXRa homodimer (NR concentration 270 nM)
Summary of the method: as §1

[4] = system: LXRb:RXRa (NR concentration 270 nM, RXRa partner concentration 90 nM)
Summary of the method: as §1

[5] = system: LXRb homodimer (NR concentration 270 nM)
Summary of the method: as §1

[6] = system: PPARa:RXRa (NR concentration 270 nM, RXRa partner concentration 90 nM)
Summary of the method: as §1

[7] = system: PPARg:RXRa (NR concentration 180 nM, RXRa partner concentration 90 nM)
Summary of the method: as §1

[8] = system: PPARg:RXRa 270nM:90nM, anti-RXR (NR concentration 270 nM, RXRa partner concentration 90 nM)
Summary of the method: as §1

[9] = system: PPARg:RXRa 30nM:10nM, anti-RXR (NR concentration 30 nM, RXRa partner concentration 10 nM)
Summary of the method: as §1

[10] = system: PPARg:RXRa 90nM:30nM, anti-RXR (NR concentration 90 nM, RXRa partner concentration 30 nM)
Summary of the method: as §1

[11] = system: PPARg:RXRa DBDmut IVT, anti-RXR (DBD mutation: RXRa K156A/R161A, NR concentration 270 nM, RXRa partner concentration 90 nM)
Summary of the method: as §1

[12] = system: PPARg:RXRa IVT, anti-PPARg (NR concentration 270 nM, RXRa partner concentration 90 nM)
Summary of the method: as §1

[13] = system: PPARg DBDmut:RXRa IVT, anti-PPARg (DBD mutation: PPARg1 K132A/R137A, NR concentration 270 nM, RXRa partner concentration 90 nM)
Summary of the method: as §1

[14] = system: PPARg DBDmut IVT, anti-PPARg (DBD mutation: PPARg1 K132A/R137A, NR concentration 270 nM)
Summary of the method: as §1

[15] = system: PPARg homodimer (NR concentration 180 nM)
Summary of the method: as §1

[16] = system: PXR:RXRa (NR concentration 270 nM, RXRa partner concentration 90 nM)
Summary of the method: as §1

[17] = system: PXR homodimer (NR concentration 270 nM)
Summary of the method: as §1

[18] = system: RARa:RXR (NR concentration 270 nM, RXRa partner concentration 90 nM)
Summary of the method: as §1

[19] = system: RARa homodimer (NR concentration 270 nM)
Summary of the method: as §1

[20] = system: RARb:RXRa (NR concentration 270 nM, RXRa partner concentration 90 nM)
Summary of the method: as §1

Sequence	PBM binding z-score [1]	PBM binding z-score [2]	PBM binding z-score [3]	PBM binding z-score [4]	PBM binding z-score [5]	PBM binding z-score [6]	PBM binding z-score [7]	PBM binding z-score [8]	PBM binding z-score [9]	PBM binding z-score [10]	PBM binding z-score [11]	PBM binding z-score [12]	PBM binding z-score [13]	PBM binding z-score [14]	PBM binding z-score [15]	PBM binding z-score [16]	PBM binding z-score [17]	PBM binding z-score [18]	PBM binding z-score [19]	PBM binding z-score [20]
CCAGACAGGTGAGAAGGTAACACAGCCTCGATTA	0.191	0.2	0.0952	0.413	-0.0709	1.1	0.941	0.656	0.112	0.637	1	0.723	-0.672	-0.419	0.988	-0.0224	0.73	0.409	0.978	0.799
CGAACTAGGTCAGCACAGGACAGTGAAGGATGAT	1.86	1.18	-0.345	0.466	-0.737	3.51	6.07	5.31	2.4	4.32	7.7	7.61	0.871	0.245	1.37	1.42	-0.395	1.03	0.213	3.65
TCTGGTAGATCAAAGGTTAAGAAAGCCGAAGCCT	1.8	2.1	0.139	2.08	-0.305	3.73	6.37	6.52	5.92	6.95	1.47	2.16	-0.482	0.322	0.978	1.97	0.168	2.79	0.25	1.91
CCAGACAGGTGAAATGTAACTCAGTCTGGTACGC	0.0255	-0.0223	-0.367	0.217	0.0964	0.949	1.12	1.5	0.324	1.07	1.56	0.99	-0.289	-0.0118	0.686	0.0204	-0.634	0.296	0.296	0.614
ATCGAAAGGTCGACGAGGTGTGTATACACCGTTT	3.98	3.28	0.0715	2.62	0.354	4.22	2.22	3.12	1.02	2.17	0.053	1.53	-0.0457	0.936	1.17	2.67	-0.171	2.91	0.322	3.74
CCCACTGGGCCACGAAAGGTCATTGATTCAGTGA	3.78	5.11	5.17	4.22	0.369	4.8	4.92	4.99	1.85	3.53	4.55	6.02	1.73	0.623	3	5.57	1.48	5.51	1.31	4.1
CCTAGCAGGCCAGGGTCAGTCAAGCATTTCGCTT	0.838	0.841	-0.832	1.08	-1.29	1.85	-0.277	0.376	-0.624	-0.0858	-0.0042	0.156	-1.41	-1.98	0.086	1.04	-0.793	1.69	-0.695	2.09
CCGAGTAGGTTATGGGGCATTAAGGCAACGGTGA	0.273	0.355	0.112	0.489	0.086	1.94	3.57	4.37	2.35	3.99	3.03	3.54	-0.853	-0.637	1.15	-0.0362	-0.296	0.648	0.0185	0.818
CCTTACTGGTCACTGACAGGTTATAGCATTTGGA	0.509	0.779	0.811	0.822	0.49	0.699	0.266	0.384	-0.0661	0.378	1.41	0.777	0.395	0.913	1.46	0.611	0.48	0.74	1.52	1.72
ATATGTAGGATACATCCGGGTCATTCAGGCTATG	1.21	1.31	0.653	1.61	0.399	2.9	2.14	1.77	0.797	1.28	3.21	3.86	1.63	1.37	1.25	2.39	1.38	2.42	0.161	1.2
CCTCGGAGGACAGAACGTCAGAGCTGTCCGCTTT	-0.455	-0.498	-0.707	-1.16	-1.1	-1.32	-0.391	-1.32	-1.28	-1.56	-0.575	-0.846	-2.12	-1.43	-1.05	-1.12	-0.765	-1.04	-0.587	0.103
CGTCCATGGTCAATGCTAGGTCAGTGAAAGCATT	0.15	0.428	0.451	0.222	-0.306	0.49	-0.131	-0.408	-0.327	-0.269	0.278	0.623	-0.309	-0.685	0.231	0.368	-0.367	0.816	-0.251	2.17
CGTCCAAGGTCAAAAGTCAGTGAAGAGATGACGG	6.47	5.19	0.641	3.79	1.42	5.14	5.67	5.87	3.41	5	2.6	3.24	0.212	-0.048	1.17	3.92	0.638	4.84	0.448	4.63
GCAGACAGGTGTAACGCAGGTAACTCAGGGTGGC	-0.697	-0.644	-1.09	-0.823	-1.61	-0.721	0.351	-0.525	-0.773	-0.582	-0.561	-0.366	-0.91	-1.52	-1.12	-0.578	-1.01	-0.502	-1.69	-0.603
CGAACGACGGCATGAGTTGATAGCAAATGCCGAT	-0.791	-1.12	-0.686	-1.11	-1.32	-1.22	0.598	-0.893	-0.557	-0.878	-1.05	-1.08	-1.17	-0.517	-0.497	-0.722	-0.155	-0.909	-0.629	-1.05
